Some test systems named below: BT-549 breast; MDA-MB-435 melanoma; SW-620 colon; MCF7 breast; HCT-116 colon; HCC-2998 colon; KM12 colon; T-47D breast.
Test in all cases: NCI-60 one-dose screen, 48 h (100 = growth as untreated, 0 = no growth, -100 = all killed)
What all share (conditions): 10 µM unless noted

The panel holds about 83,000 compounds, 20% with a hit somewhere; the sample as a whole holds those more often.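 Results are percent growth after 48 hours of single-concentration exposure. 100 means growth as in untreated cells, lower positive values show inhibition; negative values down to -100 show cell death.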 Values without a mark were called inactive. Activity calls are given as the source filed them. The calls were made as follows: active = growth percent below 10; inactive = the rest.

`COc1cc(/C=C/C(=O)N2CCN(C(=O)/C=C/c3cc(OC)c(OC)c(OC)c3)CC2)cc(OC)c1OC`: the growth in the assay with BT-549 breast was 88.1%; in the assay with MDA-MB-435 melanoma, 115%; with SW-620 colon it was 105%; in the assay with MCF7 breast, 113%; in the assay with HCT-116 colon, 98.3%; with HCC-2998 colon, 102%. Besides, the growth with KM12 colon is 115%.
Regarding `CN(C)c1ncnc2c1ccn2C1OC(CO)C(O)C1O` (stereo not drawn), the growth in the assay with BT-549 breast is 57.3%; in the assay with SW-620 colon, 36.3%; in the assay with MCF7 breast it was -7.76% (active); in the assay with HCT-116 colon it was 37%; in the assay on HCC-2998 colon it was 22.7%; in the assay on KM12 colon, 84.1%.
For `CC(C)(C)N1CCC1C(N)=O` (stereo not drawn), the growth is 99.5% with T-47D breast; 103% in the assay on MDA-MB-435 melanoma; 104% in the assay on MCF7 breast; 77.4% in the assay with HCT-116 colon; 47% with HCC-2998 colon; 99.2% in the assay on KM12 colon.
Consider `CCCCCCCCCCCCCCCCNC(=O)OC(C)C`, for which the growth in the assay on BT-549 breast is 95.8%; in the assay on MDA-MB-435 melanoma, 68.5%; in the assay with MCF7 breast, 1.73% (active); in the assay on HCT-116 colon, 20.8%; in the assay with HCC-2998 colon it was 57.1%; in the assay on KM12 colon, 0.501% (active).
As to `COc1cc(C2CC(c3ccc4c(c3)OCO4)=NN2C(C)=O)cc(OC)c1OC` (stereo not drawn), the growth with BT-549 breast is 60.7%; in the assay on SW-620 colon it was 26.6%; in the assay with MCF7 breast, 17.4%; with HCT-116 colon, 30.9%; in the assay on HCC-2998 colon it was 47.8%; with KM12 colon, 30.6%.
As to `O=c1cc(Cc2ccc([N+](=O)[O-])cc2)[nH]c(=O)[nH]1`, the growth in the assay with BT-549 breast is 98.3%; in the assay with MDA-MB-435 melanoma, 107%; in the assay on SW-620 colon it was 103%; in the assay with MCF7 breast it was 106%; in the assay on HCT-116 colon, 103%; in the assay with HCC-2998 colon, 105%. In addition, in the assay with KM12 colon, the growth was 106%.
As for `S=C1CC(=S)NC(=S)N1`, the growth in the assay with BT-549 breast is 110%; with MDA-MB-435 melanoma it was 112%; in the assay with SW-620 colon, 98.2%; in the assay on MCF7 breast, 94.1%; in the assay on HCT-116 colon, 105%; in the assay with HCC-2998 colon, 104%. Further, the growth in the assay on KM12 colon was 98.9%.
As to `Cc1ccc2nc(Cl)cc(=O)n2c1`, the growth was 102% in the assay with BT-549 breast; 106% in the assay with MDA-MB-435 melanoma; 108% with SW-620 colon; 107% in the assay with MCF7 breast; 105% with HCT-116 colon; 121% with HCC-2998 colon. Moreover, the growth in the assay on KM12 colon was 107%.
Turning to `NC(=S)N/N=C1\CCCC(C(F)(F)F)C1` (stereo not drawn), the growth in the assay on BT-549 breast is 96.3%; in the assay on MDA-MB-435 melanoma, 105%; in the assay with SW-620 colon, 98.5%; in the assay on MCF7 breast, 27.3%; with HCT-116 colon, 8.77% (active); with HCC-2998 colon, 104%.
For the compound `CN(C)c1nc2c(N)ncnc2n1C1OC(CO)C(O)C1O` (stereo not drawn), the growth is 99.9% with BT-549 breast; 112% in the assay on MDA-MB-435 melanoma; 109% in the assay with SW-620 colon; 99.4% with MCF7 breast; 105% in the assay on HCT-116 colon; 110% in the assay with HCC-2998 colon. The growth in the assay on KM12 colon is 105%.
Turning to `COc1cc(C2CC(c3ccc4c(c3)OCO4)=NN2C=O)cc(OC)c1OC` (stereo not drawn), the growth was 40.3% in the assay on BT-549 breast; -25.9% (active) in the assay on MDA-MB-435 melanoma; 27% in the assay on SW-620 colon; 16.8% in the assay with MCF7 breast; 20.6% with HCT-116 colon; 64.2% in the assay with HCC-2998 colon. Also, the growth in the assay on KM12 colon is 23.3%.
On to `CC(NNC(C)c1ccccc1)c1ccccc1` (stereo not drawn), for which the growth is 113% in the assay on BT-549 breast; 112% in the assay on MDA-MB-435 melanoma; 96.1% in the assay on SW-620 colon; 113% with MCF7 breast; 107% in the assay on HCT-116 colon; 103% with HCC-2998 colon. Also, in the assay on KM12 colon, the growth was 115%.
For the compound `O=S(=O)(CC(O)(c1ccccc1)c1ccccc1)CC(O)(c1ccccc1)c1ccccc1`, the growth in the assay with BT-549 breast was 102%; in the assay on MDA-MB-435 melanoma, 89.9%; in the assay on SW-620 colon it was 89.6%; with MCF7 breast, 80.9%; in the assay on HCT-116 colon, 77.7%; with HCC-2998 colon it was 93.1%. In the assay on KM12 colon, the growth is 87.6%.
Take `O=C1Nc2ccc3c(c2/C1=C\c1cc2c(cc1Br)OCO2)OCO3`: the growth is 27.8% in the assay with BT-549 breast; -38.7% (active) with MDA-MB-435 melanoma; 7.57% (active) in the assay with SW-620 colon; 4.51% (active) in the assay with MCF7 breast; -2.7% (active) in the assay on HCT-116 colon; 43.6% in the assay with HCC-2998 colon. Further, the growth in the assay with KM12 colon was -6.85% (active).
On to `O=C(NNC(=O)N1c2ccccc2C=Cc2ccccc21)c1ccccc1`, for which the growth in the assay with T-47D breast is 102%; in the assay with MDA-MB-435 melanoma it was 103%; with MCF7 breast, 95.6%; in the assay with HCT-116 colon, 103%; in the assay on HCC-2998 colon, 114%; with KM12 colon, 105%.
As to `CCOC(=O)C1CCNC(=O)C1=O` (stereo not drawn), the growth with BT-549 breast is 107%; in the assay with MDA-MB-435 melanoma, 113%; with SW-620 colon it was 108%; in the assay with MCF7 breast it was 107%; in the assay on HCT-116 colon it was 107%; in the assay with HCC-2998 colon, 104%. The growth in the assay on KM12 colon was 109%.
Turning to `CCN(CC)CCC(CNc1ccnc2cc(Cl)ccc12)c1ccccc1` (stereo not drawn), the growth is 71% in the assay on T-47D breast; -2.6% (active) in the assay on MDA-MB-435 melanoma; 26.3% in the assay with MCF7 breast; 28.3% in the assay on HCT-116 colon; 68.2% in the assay on HCC-2998 colon; 84.1% in the assay on KM12 colon.
`CCOC(=O)CC(=O)OC`: the growth in the assay on BT-549 breast was 101%; in the assay on SW-620 colon, 98.8%; in the assay with MCF7 breast, 91.5%; in the assay with HCT-116 colon, 104%; with HCC-2998 colon, 104%; with KM12 colon, 115%.
Turning to `CC(C)OC(=O)N1CCOCC1`, the growth with BT-549 breast was 101%; with MDA-MB-435 melanoma, 117%; in the assay on SW-620 colon, 95.4%; in the assay on MCF7 breast it was 100%; with HCT-116 colon, 102%; with HCC-2998 colon it was 104%. In the assay on KM12 colon, the growth is 100%.
In the case of `C1=Cc2ccccc2N(c2nnc(-c3ccccc3)o2)c2ccccc21`, the growth in the assay on T-47D breast was 100%; with MDA-MB-435 melanoma, 87.9%; in the assay on MCF7 breast it was 87.6%; in the assay with HCT-116 colon it was 66.6%; in the assay with HCC-2998 colon, 121%; in the assay on KM12 colon it was 92.3%.
Consider `CN(C)CCCC(C#N)c1ccccc1` (stereo not drawn), for which the growth is 111% in the assay with BT-549 breast; 115% in the assay on MDA-MB-435 melanoma; 106% with SW-620 colon; 100% in the assay on MCF7 breast; 107% with HCT-116 colon; 105% with HCC-2998 colon. Also, the growth in the assay on KM12 colon was 111%.
`CC(C)CC1NC(C)(C)CO1` (stereo not drawn): the growth in the assay on BT-549 breast is 116%; in the assay with MDA-MB-435 melanoma, 113%; in the assay on SW-620 colon it was 106%; in the assay with MCF7 breast, 104%; with HCT-116 colon, 114%; in the assay on HCC-2998 colon, 102%. The growth in the assay on KM12 colon is 110%.
Turning to `O=[N+]([O-])c1ccc(/C=C/C2(CCl)OCCO2)cc1`, the growth is 95.1% with T-47D breast; 86.5% in the assay with SW-620 colon; 106% with MCF7 breast; 61.3% in the assay with HCT-116 colon; 98.5% in the assay with HCC-2998 colon; 104% in the assay on KM12 colon.
With `C/C(=C\c1ccc(OCC(=O)O)c(Cl)c1Cl)[N+](=O)[O-]`, the growth in the assay with T-47D breast was 100%; in the assay on MDA-MB-435 melanoma it was 106%; with MCF7 breast, 103%; in the assay on HCT-116 colon, 109%; in the assay with HCC-2998 colon it was 97.1%; in the assay on KM12 colon, 104%.
Consider `O=c1[nH]c(-c2ccccc2)nc(CN2CCCCC2)c1O`, for which the growth was 109% in the assay on BT-549 breast; 104% in the assay on SW-620 colon; 104% in the assay on MCF7 breast; 105% with HCT-116 colon; 100% in the assay on HCC-2998 colon; 108% in the assay on KM12 colon.
Consider `NNc1cccc(/C=C/c2ccccc2)cc1=O`, for which the growth in the assay with BT-549 breast was 69.1%; in the assay with MDA-MB-435 melanoma, 73.2%; in the assay on SW-620 colon, 54.7%; in the assay on MCF7 breast it was 36.1%; with HCT-116 colon, 33.8%; with HCC-2998 colon it was 70.2%. In addition, the growth in the assay on KM12 colon is 59%.
On to `COc1ccc(NC(=O)CSc2nc(-c3ccc(OC)c(OC)c3)cc(-c3cc(OC)c(OC)c(OC)c3)n2)cc1`, for which the growth with BT-549 breast was 95.5%; with SW-620 colon it was 105%; with MCF7 breast, 94%; with HCT-116 colon it was 90.3%; in the assay with HCC-2998 colon, 111%; in the assay on KM12 colon it was 98.4%.
For `CCCOC(=O)n1cccc1`, the growth is 103% with BT-549 breast; 110% with MDA-MB-435 melanoma; 102% with SW-620 colon; 95% in the assay with MCF7 breast; 103% in the assay on HCT-116 colon; 104% with HCC-2998 colon. Besides, the growth with KM12 colon was 99.7%.
For `Nc1nc(-c2ccccc2)c(CCCOc2ccc(NC(=O)CBr)cc2)c(=O)[nH]1`, the growth with BT-549 breast was 100%; in the assay on MDA-MB-435 melanoma it was 94.6%; in the assay on SW-620 colon, 108%; in the assay with MCF7 breast, 78.8%; with HCT-116 colon, 103%; with HCC-2998 colon it was 107%. Further, the growth in the assay with KM12 colon is 109%.
As for `Cn1c(=O)c2[nH]c(C3CC=CCC3)nc2n(C)c1=O` (stereo not drawn), the growth in the assay with BT-549 breast was 108%; with MDA-MB-435 melanoma it was 106%; with SW-620 colon, 101%; in the assay on MCF7 breast, 102%; in the assay on HCT-116 colon, 106%; in the assay with HCC-2998 colon, 104%. Moreover, the growth in the assay on KM12 colon is 108%.
Regarding `COc1cc(Cn2cc3c(c2)-c2oncc2CC3)cc(OC)c1OC`, the growth with BT-549 breast was 36.7%; in the assay with MDA-MB-435 melanoma, -29.9% (active); with SW-620 colon, 27.1%; with MCF7 breast, 13.2%; in the assay with HCT-116 colon, 8.52% (active); with HCC-2998 colon, 12.1%. Moreover, the growth in the assay with KM12 colon was 3.04% (active).
`N#C/C(=C1C=C/C(=N/O)C(Cl)=C/1)c1ccc(Cl)cc1`: the growth in the assay with BT-549 breast is 87.2%; in the assay on MDA-MB-435 melanoma, 29.5%; in the assay on SW-620 colon, 59.2%; with MCF7 breast it was 13.7%; with HCT-116 colon, 1.93% (active); in the assay on HCC-2998 colon it was 101%. The growth in the assay with KM12 colon is -46.4% (active).
As for `Nc1nc(=O)c2ccccc2s1`, the growth is 101% in the assay on BT-549 breast; 102% in the assay on MDA-MB-435 melanoma; 116% in the assay on SW-620 colon; 103% with MCF7 breast; 107% in the assay with HCT-116 colon; 107% in the assay with HCC-2998 colon. Besides, the growth in the assay with KM12 colon was 112%.
